For 5 compounds, inhibition results are on record in ChEMBL document CHEMBL1961873, “Compounds: GSK PKIS; Assays: Nanosyn kinase panel” (2012).

Test [1] concerns the target High affinity nerve growth factor receptor (Homo sapiens) (UniProt P04629). As to conditions: at 1 µM.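 Also: each value is the mean percent inhibition of TRKA.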
In test [2] the target is BDNF/NT-3 growth factors receptor (Homo sapiens) (UniProt Q16620). The following applies: at 0.1 µM.
For test [3] the target is unchanged. As to conditions: at 1 µM.
Test [4] addresses NT-3 growth factor receptor (Homo sapiens) (UniProt Q16288). The following applies: at 0.1 µM.
For test [5] the target is unchanged. As to conditions: at 1 µM.
Test [6] concerns the target T1, Tyrosine-protein kinase TXK (Homo sapiens) (UniProt P42681).
T1 sequence (whole entry): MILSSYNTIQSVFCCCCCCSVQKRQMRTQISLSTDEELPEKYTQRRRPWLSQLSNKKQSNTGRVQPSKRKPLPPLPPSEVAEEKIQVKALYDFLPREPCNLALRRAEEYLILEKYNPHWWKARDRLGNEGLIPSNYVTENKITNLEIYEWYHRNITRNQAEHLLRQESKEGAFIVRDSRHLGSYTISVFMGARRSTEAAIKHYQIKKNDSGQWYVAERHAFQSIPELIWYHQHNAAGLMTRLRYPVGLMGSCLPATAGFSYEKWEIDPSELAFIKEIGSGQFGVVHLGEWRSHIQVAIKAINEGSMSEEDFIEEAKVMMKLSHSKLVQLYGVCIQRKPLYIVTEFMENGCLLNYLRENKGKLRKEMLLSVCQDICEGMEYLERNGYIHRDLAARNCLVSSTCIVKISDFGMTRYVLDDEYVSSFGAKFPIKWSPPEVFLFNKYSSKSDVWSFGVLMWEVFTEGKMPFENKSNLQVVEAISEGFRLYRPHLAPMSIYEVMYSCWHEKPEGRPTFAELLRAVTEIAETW
The following applies: at 0.1 µM.

Test [7] deals with T1, Tyrosine-protein kinase TXK (Homo sapiens). The following applies: at 1 µM.
Test [8] addresses Non-receptor tyrosine-protein kinase TYK2 (Homo sapiens) (UniProt P29597). The following applies: at 0.1 µM.
Test [9] concerns the target T2, Dual specificity protein kinase TTK (Homo sapiens) (UniProt P33981).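 Also: reported figures are mean TTK inhibition at 1 µM.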
T2 sequence (whole entry): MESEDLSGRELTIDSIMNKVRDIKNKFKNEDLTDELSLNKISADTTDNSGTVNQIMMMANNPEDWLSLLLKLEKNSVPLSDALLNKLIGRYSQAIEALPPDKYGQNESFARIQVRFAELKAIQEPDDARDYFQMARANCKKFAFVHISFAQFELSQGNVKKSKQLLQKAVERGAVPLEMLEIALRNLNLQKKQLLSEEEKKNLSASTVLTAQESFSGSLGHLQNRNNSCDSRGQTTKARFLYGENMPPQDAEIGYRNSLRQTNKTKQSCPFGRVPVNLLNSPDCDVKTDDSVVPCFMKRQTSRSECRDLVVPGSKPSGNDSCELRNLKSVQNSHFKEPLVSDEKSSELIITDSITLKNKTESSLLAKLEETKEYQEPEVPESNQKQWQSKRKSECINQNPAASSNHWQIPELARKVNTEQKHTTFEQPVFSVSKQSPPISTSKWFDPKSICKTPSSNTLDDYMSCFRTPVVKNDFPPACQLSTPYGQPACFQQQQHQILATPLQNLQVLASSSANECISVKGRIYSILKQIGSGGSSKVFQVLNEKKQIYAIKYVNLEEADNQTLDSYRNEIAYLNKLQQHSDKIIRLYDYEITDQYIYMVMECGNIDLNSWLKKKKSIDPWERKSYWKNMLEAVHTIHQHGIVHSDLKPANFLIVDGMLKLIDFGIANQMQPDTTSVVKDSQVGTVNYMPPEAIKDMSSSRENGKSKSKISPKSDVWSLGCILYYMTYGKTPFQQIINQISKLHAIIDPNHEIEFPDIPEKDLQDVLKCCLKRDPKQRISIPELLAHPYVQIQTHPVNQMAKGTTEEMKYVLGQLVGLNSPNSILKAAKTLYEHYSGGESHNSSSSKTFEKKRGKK
As to conditions: at 1 µM.

Test [10] has as its target T3, Aurora kinase A (Homo sapiens) (UniProt O14965).
T3 sequence (whole entry): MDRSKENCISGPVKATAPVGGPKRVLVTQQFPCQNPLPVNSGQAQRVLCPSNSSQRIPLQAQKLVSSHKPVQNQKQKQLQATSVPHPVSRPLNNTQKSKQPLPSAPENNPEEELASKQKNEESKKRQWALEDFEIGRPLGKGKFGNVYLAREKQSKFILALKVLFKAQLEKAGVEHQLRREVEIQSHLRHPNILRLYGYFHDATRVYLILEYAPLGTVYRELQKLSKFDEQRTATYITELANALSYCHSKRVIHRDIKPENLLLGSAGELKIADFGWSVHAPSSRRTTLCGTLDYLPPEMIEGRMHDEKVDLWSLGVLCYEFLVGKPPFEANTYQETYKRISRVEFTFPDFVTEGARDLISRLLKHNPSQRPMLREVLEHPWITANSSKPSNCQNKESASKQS
The following applies: at 0.1 µM.

The target in test [11] is T3, Aurora kinase A (Homo sapiens). The following applies: at 1 µM.
For test [12], the target named is Aurora kinase B (Homo sapiens) (UniProt Q96GD4). As to conditions: at 0.1 µM.
Chain of Aurora kinase B (Homo sapiens) (Q96GD4 whole entry): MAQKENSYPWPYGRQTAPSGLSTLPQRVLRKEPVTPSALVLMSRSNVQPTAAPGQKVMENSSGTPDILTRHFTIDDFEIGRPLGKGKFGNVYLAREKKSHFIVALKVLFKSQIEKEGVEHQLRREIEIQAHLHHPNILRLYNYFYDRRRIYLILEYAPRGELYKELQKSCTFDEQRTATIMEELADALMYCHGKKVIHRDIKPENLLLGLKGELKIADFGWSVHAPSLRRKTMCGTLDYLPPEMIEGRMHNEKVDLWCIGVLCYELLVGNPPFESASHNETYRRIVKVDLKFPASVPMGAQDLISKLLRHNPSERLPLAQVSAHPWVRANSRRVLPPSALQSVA
Test [13] has the same target. As to conditions: at 1 µM.
The target of test [14] is T4, Aurora kinase C (Homo sapiens) (UniProt Q9UQB9).
T4 sequence (whole entry): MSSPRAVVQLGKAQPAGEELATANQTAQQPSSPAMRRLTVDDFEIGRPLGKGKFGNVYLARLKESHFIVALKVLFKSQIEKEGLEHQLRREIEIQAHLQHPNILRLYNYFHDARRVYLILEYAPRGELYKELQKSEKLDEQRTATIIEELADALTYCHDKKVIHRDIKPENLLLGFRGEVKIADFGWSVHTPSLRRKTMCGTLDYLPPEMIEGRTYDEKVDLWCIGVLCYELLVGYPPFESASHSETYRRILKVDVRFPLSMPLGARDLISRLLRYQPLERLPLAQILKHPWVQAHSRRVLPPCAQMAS
As to conditions: at 0.1 µM.

The target of test [15] is T4, Aurora kinase C (Homo sapiens). As to conditions: at 1 µM.
The target of test [16] is Serine/threonine-protein kinase 10 (Homo sapiens) (UniProt O94804). As to conditions: at 0.1 µM.
For test [17] the target is unchanged. The following applies: at 1 µM.
The target in test [18] is T5, Mitogen-activated protein kinase kinase kinase kinase 2 (Homo sapiens) (UniProt Q12851).
T5 sequence (whole entry): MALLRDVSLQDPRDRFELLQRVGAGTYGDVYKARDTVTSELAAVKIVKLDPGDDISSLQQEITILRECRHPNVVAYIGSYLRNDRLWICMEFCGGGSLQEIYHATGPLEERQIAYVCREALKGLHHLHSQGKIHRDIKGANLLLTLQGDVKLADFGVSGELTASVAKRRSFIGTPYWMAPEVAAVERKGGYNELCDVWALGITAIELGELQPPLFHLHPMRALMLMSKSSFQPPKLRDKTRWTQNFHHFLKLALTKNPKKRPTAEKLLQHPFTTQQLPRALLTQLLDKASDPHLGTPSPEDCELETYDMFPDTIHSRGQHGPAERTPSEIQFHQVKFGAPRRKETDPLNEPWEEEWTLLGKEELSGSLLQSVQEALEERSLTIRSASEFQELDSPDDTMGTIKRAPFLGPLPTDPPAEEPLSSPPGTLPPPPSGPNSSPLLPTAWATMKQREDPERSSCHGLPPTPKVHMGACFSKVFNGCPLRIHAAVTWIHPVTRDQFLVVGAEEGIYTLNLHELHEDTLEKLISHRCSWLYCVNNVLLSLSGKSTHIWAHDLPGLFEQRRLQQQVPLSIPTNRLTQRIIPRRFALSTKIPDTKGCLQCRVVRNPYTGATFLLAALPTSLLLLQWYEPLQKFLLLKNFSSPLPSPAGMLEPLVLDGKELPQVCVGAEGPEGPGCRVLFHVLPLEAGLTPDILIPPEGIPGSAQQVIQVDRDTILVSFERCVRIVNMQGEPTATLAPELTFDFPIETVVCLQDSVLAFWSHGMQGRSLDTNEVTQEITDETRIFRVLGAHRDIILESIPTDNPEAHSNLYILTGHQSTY
The following applies: at 0.1 µM.

Test [19] concerns the target T5, Mitogen-activated protein kinase kinase kinase kinase 2 (Homo sapiens). As to conditions: at 1 µM.
Test [20] deals with Mitogen-activated protein kinase kinase kinase kinase 4 (Homo sapiens) (UniProt O95819). As to conditions: at 0.1 µM.
Chain of Mitogen-activated protein kinase kinase kinase kinase 4 (Homo sapiens) (O95819 2-1239 limits assumed): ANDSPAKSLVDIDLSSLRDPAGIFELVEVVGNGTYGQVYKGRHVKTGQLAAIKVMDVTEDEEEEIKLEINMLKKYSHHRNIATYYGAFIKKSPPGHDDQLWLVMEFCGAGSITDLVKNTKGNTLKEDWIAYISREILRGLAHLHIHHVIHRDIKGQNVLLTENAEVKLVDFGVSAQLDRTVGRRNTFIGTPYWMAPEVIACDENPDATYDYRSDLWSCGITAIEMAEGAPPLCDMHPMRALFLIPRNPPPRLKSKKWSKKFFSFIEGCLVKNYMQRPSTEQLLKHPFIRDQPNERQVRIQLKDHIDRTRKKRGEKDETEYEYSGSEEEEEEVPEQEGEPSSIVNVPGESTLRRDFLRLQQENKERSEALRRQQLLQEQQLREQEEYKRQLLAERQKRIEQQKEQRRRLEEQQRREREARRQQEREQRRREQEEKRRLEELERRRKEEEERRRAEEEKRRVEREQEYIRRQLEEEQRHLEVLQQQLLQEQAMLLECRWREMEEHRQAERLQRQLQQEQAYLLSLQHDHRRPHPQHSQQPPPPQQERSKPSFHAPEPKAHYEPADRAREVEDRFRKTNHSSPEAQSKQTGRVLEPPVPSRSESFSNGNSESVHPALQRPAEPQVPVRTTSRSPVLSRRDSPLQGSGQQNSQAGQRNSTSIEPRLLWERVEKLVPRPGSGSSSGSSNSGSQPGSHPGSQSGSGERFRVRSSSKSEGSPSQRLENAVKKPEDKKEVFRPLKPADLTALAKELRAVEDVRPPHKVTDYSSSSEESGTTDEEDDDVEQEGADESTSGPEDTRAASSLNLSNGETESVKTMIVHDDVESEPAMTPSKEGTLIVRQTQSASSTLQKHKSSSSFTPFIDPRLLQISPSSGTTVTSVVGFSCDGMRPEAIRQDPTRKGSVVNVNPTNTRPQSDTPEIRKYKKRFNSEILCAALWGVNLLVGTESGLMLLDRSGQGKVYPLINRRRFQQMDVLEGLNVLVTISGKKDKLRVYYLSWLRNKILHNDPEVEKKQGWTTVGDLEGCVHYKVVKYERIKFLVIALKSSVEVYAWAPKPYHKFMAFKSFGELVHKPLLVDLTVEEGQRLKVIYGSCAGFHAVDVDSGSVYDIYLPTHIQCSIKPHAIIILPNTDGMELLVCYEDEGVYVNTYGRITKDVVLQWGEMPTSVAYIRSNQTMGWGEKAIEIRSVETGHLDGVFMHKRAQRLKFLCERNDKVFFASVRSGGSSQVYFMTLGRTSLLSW

Chain of BDNF/NT-3 growth factors receptor (Homo sapiens) (Q16620 32-822 limits assumed): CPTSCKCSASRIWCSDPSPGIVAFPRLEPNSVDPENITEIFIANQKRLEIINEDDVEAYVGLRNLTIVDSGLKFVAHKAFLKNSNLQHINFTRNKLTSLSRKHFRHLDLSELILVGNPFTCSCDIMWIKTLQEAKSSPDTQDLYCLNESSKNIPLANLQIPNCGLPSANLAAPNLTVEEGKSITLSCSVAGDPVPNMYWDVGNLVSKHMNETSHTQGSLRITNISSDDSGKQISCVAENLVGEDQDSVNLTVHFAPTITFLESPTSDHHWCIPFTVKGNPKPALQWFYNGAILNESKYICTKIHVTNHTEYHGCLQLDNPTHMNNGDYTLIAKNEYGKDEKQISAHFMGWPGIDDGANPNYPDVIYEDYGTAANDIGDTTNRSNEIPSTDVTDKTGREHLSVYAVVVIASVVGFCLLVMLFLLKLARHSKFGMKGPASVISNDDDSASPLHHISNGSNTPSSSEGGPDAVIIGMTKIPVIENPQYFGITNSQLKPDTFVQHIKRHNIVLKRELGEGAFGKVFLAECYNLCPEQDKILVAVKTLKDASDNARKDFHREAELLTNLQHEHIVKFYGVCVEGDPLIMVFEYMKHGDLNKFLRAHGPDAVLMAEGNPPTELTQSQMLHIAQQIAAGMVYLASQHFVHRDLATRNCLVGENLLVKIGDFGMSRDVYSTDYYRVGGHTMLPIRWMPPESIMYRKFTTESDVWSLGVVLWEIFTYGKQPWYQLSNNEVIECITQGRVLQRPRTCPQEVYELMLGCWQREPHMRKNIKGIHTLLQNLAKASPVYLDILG
Chain of Non-receptor tyrosine-protein kinase TYK2 (Homo sapiens) (P29597 whole entry): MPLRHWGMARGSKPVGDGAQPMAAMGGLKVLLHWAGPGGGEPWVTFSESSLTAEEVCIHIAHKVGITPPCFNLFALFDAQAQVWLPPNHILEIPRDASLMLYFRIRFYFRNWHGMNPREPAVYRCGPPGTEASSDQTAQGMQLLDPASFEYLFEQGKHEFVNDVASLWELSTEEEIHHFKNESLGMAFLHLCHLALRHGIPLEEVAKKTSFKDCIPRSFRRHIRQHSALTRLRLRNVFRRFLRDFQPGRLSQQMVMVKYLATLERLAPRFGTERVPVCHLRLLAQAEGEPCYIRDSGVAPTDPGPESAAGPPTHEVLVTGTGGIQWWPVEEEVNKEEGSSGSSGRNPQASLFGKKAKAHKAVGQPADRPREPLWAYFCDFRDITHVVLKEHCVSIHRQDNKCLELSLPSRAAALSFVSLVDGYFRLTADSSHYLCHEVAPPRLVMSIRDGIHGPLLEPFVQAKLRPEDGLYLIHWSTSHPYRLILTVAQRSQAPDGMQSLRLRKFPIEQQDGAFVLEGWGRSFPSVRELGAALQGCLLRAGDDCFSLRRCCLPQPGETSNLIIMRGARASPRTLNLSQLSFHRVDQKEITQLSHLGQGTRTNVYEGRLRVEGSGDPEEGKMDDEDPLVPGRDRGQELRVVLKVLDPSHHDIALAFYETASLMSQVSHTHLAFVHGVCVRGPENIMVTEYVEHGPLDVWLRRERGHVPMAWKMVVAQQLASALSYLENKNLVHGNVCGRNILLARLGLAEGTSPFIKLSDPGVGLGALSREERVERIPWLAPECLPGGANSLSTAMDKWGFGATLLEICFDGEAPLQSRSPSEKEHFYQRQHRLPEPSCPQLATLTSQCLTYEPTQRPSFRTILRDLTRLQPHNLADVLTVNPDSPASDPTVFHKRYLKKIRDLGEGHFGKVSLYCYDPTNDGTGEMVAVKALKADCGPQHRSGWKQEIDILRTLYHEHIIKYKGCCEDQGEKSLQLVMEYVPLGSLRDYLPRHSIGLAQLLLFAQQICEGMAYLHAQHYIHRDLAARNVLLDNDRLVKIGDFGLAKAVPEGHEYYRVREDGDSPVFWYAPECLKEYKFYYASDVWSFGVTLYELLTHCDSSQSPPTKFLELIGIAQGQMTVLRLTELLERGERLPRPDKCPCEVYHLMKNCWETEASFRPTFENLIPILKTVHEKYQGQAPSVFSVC
Chain of High affinity nerve growth factor receptor (Homo sapiens) (P04629 33-796 limits assumed): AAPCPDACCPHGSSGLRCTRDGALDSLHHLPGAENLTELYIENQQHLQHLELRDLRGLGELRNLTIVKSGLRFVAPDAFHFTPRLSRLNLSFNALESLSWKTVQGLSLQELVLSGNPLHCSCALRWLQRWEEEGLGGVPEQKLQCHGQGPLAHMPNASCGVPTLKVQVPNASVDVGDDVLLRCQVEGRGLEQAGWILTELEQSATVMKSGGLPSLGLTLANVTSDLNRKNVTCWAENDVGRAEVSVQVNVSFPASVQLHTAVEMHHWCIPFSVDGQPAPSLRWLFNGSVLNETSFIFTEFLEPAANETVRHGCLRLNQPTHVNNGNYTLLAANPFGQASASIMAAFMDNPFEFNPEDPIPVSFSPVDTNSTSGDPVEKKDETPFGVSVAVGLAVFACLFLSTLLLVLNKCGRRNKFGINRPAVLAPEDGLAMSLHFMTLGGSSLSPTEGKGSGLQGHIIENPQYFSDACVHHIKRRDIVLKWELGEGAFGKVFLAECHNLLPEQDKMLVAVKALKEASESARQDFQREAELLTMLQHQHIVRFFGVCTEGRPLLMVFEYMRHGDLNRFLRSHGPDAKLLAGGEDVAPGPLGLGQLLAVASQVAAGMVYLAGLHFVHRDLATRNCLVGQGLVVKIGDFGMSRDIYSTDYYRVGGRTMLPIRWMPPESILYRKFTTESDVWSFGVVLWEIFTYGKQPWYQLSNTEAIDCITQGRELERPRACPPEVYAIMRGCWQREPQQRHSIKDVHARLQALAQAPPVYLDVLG

In the case of `O=C1Nc2ccccc2/C1=C1\CCc2cc(O)ccc21`, the inhibition (commonly the relative decrease from the control value, in per cent) was determined as 70.6% in test [1]; 28.6% in [2]; 78% in [3]; 28% in test [4]; 77.5% in [5]; 2.88% in test [6]. Also, the inhibition in [7] was 8.68%; in [8], -2.35%; in test [9], 31.4%; in test [10], 8.42%; in test [11], 70.9%; in test [12], 44.8%. Moreover, the inhibition in test [13] amounted to 80.5%; in test [14], 53.7%; in test [15], 93.4%; in test [16], 6.67%; in test [17], 16.1%; in test [18] it was 12.1%. The inhibition turned out to be 52.6% in test [19] and 23.3% in [20].

For the compound `COc1cc2c(cc1Nc1nc(Nc3cccc(F)c3C(N)=O)c3cc[nH]c3n1)N(C(=O)CN1CCN(C(C)C)CC1)CC2`, the inhibition in test [1] was 0.01%; in test [2], -0.13%; in test [3] it was 0.84%; in test [4] it was -1.97%; in [5], -0.99%; in [6], 7.39%. Further, the inhibition came out at 3.01% in test [7]; 0.12% in test [8]; 47.7% in test [9]; 0.69% in test [10]; 0.34% in test [11]; 1.62% in test [12]. Also, the inhibition was 2.41% in test [13]; -0.27% in [14]; 3.25% in [15]; 2.03% in test [16]; 5.12% in test [17]; 1.69% in test [18]. Besides, the inhibition in [19] came out at 11.3%; in [20], 0.45%.

`CNC(=O)c1ncccc1Nc1nc(Nc2cc3c(cc2OC)CCCN3C(=O)CN(C)C)nc2[nH]ccc12`: the inhibition in test [1] was 6.12%; in test [2], 3.17%; in test [3], 5.34%; in test [4] it was 2.2%; in test [5], 5.36%; in test [6], 3.73%. Further, the inhibition was 1.5% in test [7]; -3.3% in [8]; 35.2% in test [9]; 2.64% in test [10]; 6.59% in test [11]; 3.79% in test [12]. Further, the inhibition worked out at 8.73% in test [13]; 2.36% in test [14]; 4.16% in [15]; 7.25% in test [16]; 4.81% in test [17]; 1.56% in test [18]. Also, the inhibition in test [19] is 4.18%; in [20] it was 4.22%.

With `COc1ccc(Nc2ncc(-c3ccccc3)o2)cc1OC`, the inhibition is 14.1% in [1]; 2.88% in test [2]; 27.1% in test [3]; 2.7% in test [4]; 27.1% in [5]; 4.28% in test [6]. In addition, the inhibition in [7] is 17.8%; in [8], 0.66%; in [9], 1.06%; in test [10], 9.76%; in test [11] it was 75.4%; in test [12], 8.72%. For the same compound, the inhibition in test [13] was 51.1%; in [14] it was 10.2%; in [15], 82.2%; in [16], -1.08%; in [17] it was 11.2%; in [18], 3.92%. In addition, the figures for the inhibition in test [19] and in test [20] were 14.3% and 8.63%, respectively.

As for `CC1=C(C(=O)Nc2ccc3[nH]nc(C)c3c2)C(c2ccc(C(F)(F)F)cc2)CC(=O)N1` (stereo not given), the inhibition in [1] amounted to 3.25%; in test [2] it was 1%; in test [3], 3.58%; in [4], 2.43%; in test [5], 6.4%; in test [6], 3.55%. The inhibition in [7] is 6.06%; in test [8], 0.25%; in test [9], -0.26%; in test [10], 17.9%; in test [11], 88.3%; in test [12], 7.45%. The inhibition in test [13] amounted to 45.7%; in [14], 7.71%; in test [15] it was 78.2%; in [16] it was 2.01%; in test [17], 4.46%; in test [18], 0.76%. In addition, the inhibition in test [19] amounted to 3.74%; in test [20], 4.23%.
